We go through one sequence from paper PMC7862700, “An all-to-all approach to the identification of sequence-specific readers for epigenetic DNA modifications on cytosine”.

Holding throughout (assay): DAPPL (digital affinity profiling via proximity ligation, sequencing); 10 mM Tris-HCl pH 7.5, 50 mM NaCl, 1 mM DTT, 4% glycerol, room temperature, 30 min; GST-TFs on glutathione beads, 16-mer random dsDNA library, 0.1% formaldehyde crosslink after washing; high values mean tight binding
One experiment concerns the target T1, FEV (Homo sapiens, UniProt Q99581 1-238).
T1 sequence: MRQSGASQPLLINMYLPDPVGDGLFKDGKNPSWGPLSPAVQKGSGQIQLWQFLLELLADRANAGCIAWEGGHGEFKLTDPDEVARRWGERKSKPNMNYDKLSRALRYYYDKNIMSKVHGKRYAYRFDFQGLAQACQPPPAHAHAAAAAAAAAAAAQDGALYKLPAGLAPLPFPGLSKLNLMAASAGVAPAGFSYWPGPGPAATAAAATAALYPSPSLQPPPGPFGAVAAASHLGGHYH
To be noted: protein: recombinant; tags: N-terminal GST; dsDNA, one strand shown. In short, it runs like this:
(§1)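 Yeast served to express human transcription factors as GST fusions, which were then captured on glutathione beads and labelled with DNA barcodes. Pooled with a tag-only sample, they were incubated with 200 nmole of a 16-mer random double-stranded DNA library for 30 min at room temperature in Tris/NaCl/DTT/glycerol buffer, washed, crosslinked with 0.1% formaldehyde, ligated by proximity, amplified by PCR and sequenced. Dividing each hexamer's read frequency for a factor by its frequency for the tag-only sample gives the binding signal.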

A further experiment has as its target ETV5 (Homo sapiens, UniProt P41161 1-510). The following applies: protein: recombinant; tags: N-terminal GST; dsDNA, one strand shown. In short, it runs like this:
as §1

The target of a further experiment is HSF1 (Homo sapiens, UniProt Q00613 1-529). The following applies: protein: recombinant; tags: N-terminal GST; chain copies: 3; dsDNA, one strand shown. In short, it runs like this:
as §1

The next experiment has as its target T2, SPIC (Homo sapiens, UniProt Q8N5J4 1-248).
T2 sequence: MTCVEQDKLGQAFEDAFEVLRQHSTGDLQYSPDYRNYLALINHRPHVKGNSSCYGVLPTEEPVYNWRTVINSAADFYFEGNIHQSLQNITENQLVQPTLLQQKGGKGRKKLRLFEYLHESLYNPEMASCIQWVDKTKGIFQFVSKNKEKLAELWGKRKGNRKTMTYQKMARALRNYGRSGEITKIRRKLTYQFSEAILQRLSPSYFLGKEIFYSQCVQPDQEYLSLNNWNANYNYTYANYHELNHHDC
To be noted: protein: recombinant; tags: N-terminal GST; dsDNA, one strand shown. In short, it runs like this: as §1

The target in the next experiment is ELF4 (Homo sapiens, UniProt Q99607 1-663). To be noted: protein: recombinant; tags: N-terminal GST; dsDNA, one strand shown. In short, it runs like this:
as §1

The target of another experiment is T3, ELK4 (Homo sapiens, UniProt P28324-2 1-405).
T3 sequence: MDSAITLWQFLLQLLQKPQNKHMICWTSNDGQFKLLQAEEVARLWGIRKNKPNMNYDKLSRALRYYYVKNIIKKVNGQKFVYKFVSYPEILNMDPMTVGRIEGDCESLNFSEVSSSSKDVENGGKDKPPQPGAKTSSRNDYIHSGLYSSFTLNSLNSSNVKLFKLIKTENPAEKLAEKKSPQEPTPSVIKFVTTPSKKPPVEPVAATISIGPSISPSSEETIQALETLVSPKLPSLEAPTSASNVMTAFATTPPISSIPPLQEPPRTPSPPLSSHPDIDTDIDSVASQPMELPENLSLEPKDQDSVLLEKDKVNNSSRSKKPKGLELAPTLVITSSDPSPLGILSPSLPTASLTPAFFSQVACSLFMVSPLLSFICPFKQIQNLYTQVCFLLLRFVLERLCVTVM
The following applies: protein: recombinant; tags: N-terminal GST; dsDNA, one strand shown. In short, it runs like this:
as §1

Another experiment has as its target T4, ETV2 (Homo sapiens, UniProt O00321 1-342).
T4 sequence: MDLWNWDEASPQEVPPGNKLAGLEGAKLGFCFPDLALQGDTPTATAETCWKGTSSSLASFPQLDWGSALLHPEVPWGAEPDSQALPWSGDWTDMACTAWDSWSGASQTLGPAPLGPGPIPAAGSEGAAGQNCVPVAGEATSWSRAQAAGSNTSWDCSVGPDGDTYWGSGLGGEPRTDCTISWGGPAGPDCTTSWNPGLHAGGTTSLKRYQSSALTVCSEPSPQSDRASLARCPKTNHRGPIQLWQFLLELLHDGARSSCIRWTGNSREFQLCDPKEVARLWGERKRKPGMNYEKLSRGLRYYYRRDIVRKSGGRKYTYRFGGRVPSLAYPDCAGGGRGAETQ
The following applies: protein: recombinant; tags: N-terminal GST; dsDNA, one strand shown. In short, it runs like this:
as §1

Another experiment deals with T5, ELF3 (Homo sapiens, UniProt P78545 1-371).
T5 sequence: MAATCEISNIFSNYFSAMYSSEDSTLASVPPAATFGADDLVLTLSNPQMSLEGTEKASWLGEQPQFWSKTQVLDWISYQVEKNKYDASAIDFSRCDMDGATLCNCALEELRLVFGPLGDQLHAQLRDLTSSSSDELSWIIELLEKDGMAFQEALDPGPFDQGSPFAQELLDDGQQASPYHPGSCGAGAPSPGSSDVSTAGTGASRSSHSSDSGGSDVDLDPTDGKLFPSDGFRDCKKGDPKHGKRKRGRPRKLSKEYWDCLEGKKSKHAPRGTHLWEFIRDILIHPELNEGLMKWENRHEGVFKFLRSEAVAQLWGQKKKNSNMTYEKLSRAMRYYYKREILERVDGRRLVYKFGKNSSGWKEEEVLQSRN
The following applies: protein: recombinant; tags: N-terminal GST; dsDNA, one strand shown. In short, it runs like this:
as §1

The next experiment concerns the target CRX (Homo sapiens, UniProt O43186 1-299). The following applies: protein: recombinant; tags: N-terminal GST; dsDNA, one strand shown. In short, it runs like this: as §1
For another experiment, the target named is ETV1 (Homo sapiens, UniProt P50549 1-477). To be noted: protein: recombinant; tags: N-terminal GST; dsDNA, one strand shown. In short, it runs like this: as §1
Chain of ETV1 (P50549 whole entry): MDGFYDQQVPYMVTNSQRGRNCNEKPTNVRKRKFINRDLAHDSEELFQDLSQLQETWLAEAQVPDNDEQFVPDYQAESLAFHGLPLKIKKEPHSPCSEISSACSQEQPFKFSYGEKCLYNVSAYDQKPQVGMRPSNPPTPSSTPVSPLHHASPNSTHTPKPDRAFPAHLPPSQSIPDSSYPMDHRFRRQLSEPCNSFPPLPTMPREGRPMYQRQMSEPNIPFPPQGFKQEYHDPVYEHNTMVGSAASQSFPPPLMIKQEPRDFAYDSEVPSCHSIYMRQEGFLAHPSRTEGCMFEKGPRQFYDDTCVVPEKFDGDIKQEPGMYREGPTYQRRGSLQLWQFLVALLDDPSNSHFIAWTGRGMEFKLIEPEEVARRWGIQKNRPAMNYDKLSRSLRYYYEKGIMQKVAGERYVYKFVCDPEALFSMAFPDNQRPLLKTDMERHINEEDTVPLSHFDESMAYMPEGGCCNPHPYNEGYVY
The target in a further experiment is T6, ERF (Homo sapiens, UniProt P50548 1-548).
T6 sequence: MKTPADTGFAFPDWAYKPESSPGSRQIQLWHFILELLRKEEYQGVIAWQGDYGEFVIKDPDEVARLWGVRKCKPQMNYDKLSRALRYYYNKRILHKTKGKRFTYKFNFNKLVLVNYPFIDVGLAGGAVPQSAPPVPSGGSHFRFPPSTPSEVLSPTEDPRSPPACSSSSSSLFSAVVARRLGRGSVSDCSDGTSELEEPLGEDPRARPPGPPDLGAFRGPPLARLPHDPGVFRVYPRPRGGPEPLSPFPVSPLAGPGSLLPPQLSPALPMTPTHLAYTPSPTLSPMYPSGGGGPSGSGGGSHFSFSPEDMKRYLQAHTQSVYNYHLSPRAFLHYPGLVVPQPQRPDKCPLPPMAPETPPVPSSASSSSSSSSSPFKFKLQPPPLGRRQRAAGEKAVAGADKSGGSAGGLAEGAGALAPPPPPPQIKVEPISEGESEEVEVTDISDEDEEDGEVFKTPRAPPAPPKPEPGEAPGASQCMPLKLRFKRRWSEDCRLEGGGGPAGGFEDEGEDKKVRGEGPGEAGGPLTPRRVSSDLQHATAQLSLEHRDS
To be noted: protein: recombinant; tags: N-terminal GST; dsDNA, one strand shown. In short, it runs like this:
as §1

For a further experiment, the target named is T7, ETV3L (Homo sapiens, UniProt Q6ZN32 1-361).
T7 sequence: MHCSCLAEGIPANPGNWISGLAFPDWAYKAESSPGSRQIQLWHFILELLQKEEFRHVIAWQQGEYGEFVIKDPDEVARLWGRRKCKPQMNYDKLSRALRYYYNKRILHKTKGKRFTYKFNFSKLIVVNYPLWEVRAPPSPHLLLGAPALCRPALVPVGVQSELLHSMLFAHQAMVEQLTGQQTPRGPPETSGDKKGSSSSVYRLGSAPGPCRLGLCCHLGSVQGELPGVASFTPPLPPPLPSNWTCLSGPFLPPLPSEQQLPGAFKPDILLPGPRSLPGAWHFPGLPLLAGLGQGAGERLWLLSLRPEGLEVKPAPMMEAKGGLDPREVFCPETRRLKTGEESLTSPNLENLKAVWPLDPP
The following applies: protein: recombinant; tags: N-terminal GST; dsDNA, one strand shown. In short, it runs like this: as §1

The target in the next experiment is T8, ETS2 (Homo sapiens, UniProt P15036 1-469).
T8 sequence: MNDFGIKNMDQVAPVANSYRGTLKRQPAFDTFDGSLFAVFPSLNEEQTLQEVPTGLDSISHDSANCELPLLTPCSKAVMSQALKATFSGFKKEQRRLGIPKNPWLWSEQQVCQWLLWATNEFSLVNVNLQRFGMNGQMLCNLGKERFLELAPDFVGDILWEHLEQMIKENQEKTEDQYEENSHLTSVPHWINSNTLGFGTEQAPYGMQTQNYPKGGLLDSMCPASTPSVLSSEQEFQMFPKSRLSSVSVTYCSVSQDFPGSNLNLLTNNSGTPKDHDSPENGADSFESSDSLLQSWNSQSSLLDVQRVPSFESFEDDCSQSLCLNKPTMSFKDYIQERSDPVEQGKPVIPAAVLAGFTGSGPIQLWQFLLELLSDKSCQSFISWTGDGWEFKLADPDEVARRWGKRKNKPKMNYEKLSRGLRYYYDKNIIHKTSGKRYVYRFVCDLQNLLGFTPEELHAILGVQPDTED
The following applies: protein: recombinant; tags: N-terminal GST; dsDNA, one strand shown. In short, it runs like this:
as §1

The next experiment addresses T9, SPDEF (Homo sapiens, UniProt O95238 1-335).
T9 sequence: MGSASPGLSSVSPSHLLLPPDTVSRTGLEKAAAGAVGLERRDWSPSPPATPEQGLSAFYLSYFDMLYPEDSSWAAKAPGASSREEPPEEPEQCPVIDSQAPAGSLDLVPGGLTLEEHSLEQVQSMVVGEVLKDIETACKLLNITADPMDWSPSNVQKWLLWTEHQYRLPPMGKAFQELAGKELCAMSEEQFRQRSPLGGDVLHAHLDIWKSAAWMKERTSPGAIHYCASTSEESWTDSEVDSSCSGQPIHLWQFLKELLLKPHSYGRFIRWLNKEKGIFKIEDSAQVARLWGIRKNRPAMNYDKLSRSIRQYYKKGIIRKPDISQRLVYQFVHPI
The following applies: protein: recombinant; tags: N-terminal GST; dsDNA, one strand shown. In short, it runs like this:
as §1

The target in another experiment is T10, ETV7 (Homo sapiens, UniProt Q9Y603 1-341).
T10 sequence: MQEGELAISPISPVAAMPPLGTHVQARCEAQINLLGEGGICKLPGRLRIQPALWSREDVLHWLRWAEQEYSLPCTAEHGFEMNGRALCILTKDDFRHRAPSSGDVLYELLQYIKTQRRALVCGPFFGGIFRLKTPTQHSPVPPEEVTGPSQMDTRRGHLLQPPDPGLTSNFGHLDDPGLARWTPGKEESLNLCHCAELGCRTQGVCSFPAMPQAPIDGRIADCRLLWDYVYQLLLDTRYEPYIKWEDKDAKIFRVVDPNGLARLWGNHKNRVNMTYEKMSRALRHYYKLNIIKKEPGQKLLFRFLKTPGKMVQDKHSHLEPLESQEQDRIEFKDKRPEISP
To be noted: protein: recombinant; tags: N-terminal GST; dsDNA, one strand shown. In short, it runs like this:
as §1

A further experiment addresses T11, ELF5 (Homo sapiens, UniProt Q9UKW6-2 1-255).
T11 sequence: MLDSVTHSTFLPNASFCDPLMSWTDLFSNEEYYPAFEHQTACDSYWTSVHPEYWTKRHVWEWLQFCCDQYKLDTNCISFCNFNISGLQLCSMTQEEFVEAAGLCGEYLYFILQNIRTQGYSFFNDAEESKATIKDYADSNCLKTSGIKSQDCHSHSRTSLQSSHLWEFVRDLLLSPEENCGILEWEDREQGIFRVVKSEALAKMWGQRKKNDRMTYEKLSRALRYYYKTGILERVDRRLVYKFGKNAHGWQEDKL
The following applies: protein: recombinant; tags: N-terminal GST; dsDNA, one strand shown. In short, it runs like this: as §1

In another experiment the target is T12, ETV3 (Homo sapiens, UniProt P41162-2 1-143).
T12 sequence: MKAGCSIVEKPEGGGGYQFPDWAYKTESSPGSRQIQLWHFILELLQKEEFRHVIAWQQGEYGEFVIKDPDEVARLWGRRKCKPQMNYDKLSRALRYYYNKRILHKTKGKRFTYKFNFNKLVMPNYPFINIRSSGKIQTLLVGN
The following applies: protein: recombinant; tags: N-terminal GST; dsDNA, one strand shown. In short, it runs like this: as §1

Another experiment addresses ETV6 (Homo sapiens, UniProt P41212 1-452). The following applies: protein: recombinant; tags: N-terminal GST; dsDNA, one strand shown. In short, it runs like this:
as §1

Chain of ETV6 (P41212 whole entry): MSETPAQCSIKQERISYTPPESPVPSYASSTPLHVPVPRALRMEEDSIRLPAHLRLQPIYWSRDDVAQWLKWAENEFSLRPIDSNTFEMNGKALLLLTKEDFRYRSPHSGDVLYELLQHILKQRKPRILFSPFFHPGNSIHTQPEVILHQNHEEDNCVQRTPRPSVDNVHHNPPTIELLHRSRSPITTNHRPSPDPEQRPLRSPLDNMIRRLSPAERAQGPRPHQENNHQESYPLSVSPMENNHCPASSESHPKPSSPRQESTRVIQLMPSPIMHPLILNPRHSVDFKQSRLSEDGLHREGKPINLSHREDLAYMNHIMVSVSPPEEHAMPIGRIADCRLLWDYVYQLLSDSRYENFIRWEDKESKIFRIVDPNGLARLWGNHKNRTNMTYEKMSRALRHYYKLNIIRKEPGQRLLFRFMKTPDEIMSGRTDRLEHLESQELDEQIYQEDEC
Chain of CRX (O43186 whole entry): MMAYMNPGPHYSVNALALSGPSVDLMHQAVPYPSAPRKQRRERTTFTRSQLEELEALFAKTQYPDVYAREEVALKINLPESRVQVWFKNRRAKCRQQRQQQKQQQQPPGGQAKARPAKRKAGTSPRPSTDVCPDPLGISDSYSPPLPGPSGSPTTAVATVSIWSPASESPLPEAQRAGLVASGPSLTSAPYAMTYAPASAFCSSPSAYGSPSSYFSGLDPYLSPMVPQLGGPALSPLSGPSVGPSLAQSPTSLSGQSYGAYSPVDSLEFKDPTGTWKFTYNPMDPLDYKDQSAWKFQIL
Chain of ETV5 (P41161 whole entry): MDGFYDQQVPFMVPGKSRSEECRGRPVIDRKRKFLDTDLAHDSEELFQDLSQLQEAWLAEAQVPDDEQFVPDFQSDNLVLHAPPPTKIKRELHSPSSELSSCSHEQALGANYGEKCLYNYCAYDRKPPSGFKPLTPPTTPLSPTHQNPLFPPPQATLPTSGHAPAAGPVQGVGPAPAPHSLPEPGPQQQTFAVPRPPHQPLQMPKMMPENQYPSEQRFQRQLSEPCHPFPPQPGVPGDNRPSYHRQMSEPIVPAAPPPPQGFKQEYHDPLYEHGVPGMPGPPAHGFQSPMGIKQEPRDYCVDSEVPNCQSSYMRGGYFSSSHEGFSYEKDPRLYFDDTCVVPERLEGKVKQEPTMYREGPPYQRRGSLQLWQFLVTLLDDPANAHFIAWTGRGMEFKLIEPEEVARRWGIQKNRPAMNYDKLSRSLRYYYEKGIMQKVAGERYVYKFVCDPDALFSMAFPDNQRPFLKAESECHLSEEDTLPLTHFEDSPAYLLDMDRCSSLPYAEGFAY
Chain of HSF1 (Q00613 whole entry): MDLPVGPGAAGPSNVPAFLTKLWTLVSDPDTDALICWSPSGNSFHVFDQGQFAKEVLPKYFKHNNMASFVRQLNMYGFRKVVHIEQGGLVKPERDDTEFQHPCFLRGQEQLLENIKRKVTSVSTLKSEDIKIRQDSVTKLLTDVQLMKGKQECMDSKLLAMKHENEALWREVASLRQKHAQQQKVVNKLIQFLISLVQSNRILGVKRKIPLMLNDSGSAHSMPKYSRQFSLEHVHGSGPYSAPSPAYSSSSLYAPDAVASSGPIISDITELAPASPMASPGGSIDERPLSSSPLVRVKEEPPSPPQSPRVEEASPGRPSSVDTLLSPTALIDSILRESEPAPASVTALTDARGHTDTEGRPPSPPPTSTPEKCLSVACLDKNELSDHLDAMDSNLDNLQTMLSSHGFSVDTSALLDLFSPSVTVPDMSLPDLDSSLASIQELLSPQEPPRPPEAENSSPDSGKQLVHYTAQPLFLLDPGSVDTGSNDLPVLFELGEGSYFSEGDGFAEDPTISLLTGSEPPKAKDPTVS
Chain of ELF4 (Q99607 whole entry): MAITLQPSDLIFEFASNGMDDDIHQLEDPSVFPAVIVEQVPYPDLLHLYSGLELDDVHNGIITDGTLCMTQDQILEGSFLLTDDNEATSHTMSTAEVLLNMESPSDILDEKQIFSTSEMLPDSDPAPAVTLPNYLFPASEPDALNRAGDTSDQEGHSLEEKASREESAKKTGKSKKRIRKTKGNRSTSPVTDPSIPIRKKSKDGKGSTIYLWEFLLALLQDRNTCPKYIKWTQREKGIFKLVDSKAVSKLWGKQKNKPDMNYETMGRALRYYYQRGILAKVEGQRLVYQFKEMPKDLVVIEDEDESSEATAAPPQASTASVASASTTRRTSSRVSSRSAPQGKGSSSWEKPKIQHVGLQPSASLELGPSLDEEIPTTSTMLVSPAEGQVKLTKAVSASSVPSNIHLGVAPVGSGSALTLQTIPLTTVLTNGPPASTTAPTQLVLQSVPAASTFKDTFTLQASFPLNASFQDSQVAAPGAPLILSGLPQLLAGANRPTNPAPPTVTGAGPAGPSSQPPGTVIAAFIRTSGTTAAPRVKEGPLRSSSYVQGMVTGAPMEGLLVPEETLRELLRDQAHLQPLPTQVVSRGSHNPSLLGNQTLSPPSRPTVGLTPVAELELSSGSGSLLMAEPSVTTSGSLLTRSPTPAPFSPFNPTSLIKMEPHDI

Turning to AAAATG, the binding signal with FEV is 1.16 fold enrichment (6-mer frequency, TF over GST control); in the experiment with ETV5, 1.23 fold enrichment (6-mer frequency, TF over GST control); with HSF1 it was 1.15 fold enrichment (6-mer frequency, TF over GST control); with SPIC it was 1.32 fold enrichment (6-mer frequency, TF over GST control); in the experiment with ELF4, 1.26 fold enrichment (6-mer frequency, TF over GST control); with ELK4 it was 1.27 fold enrichment (6-mer frequency, TF over GST control). Moreover, the binding signal with ETV2 was 1.31 fold enrichment (6-mer frequency, TF over GST control); with ELF3, 1.32 fold enrichment (6-mer frequency, TF over GST control); with CRX, 1.1 fold enrichment (6-mer frequency, TF over GST control); in the experiment with ETV1 it was 1.2 fold enrichment (6-mer frequency, TF over GST control); with ERF, 1.21 fold enrichment (6-mer frequency, TF over GST control); with ETV3L, 1.24 fold enrichment (6-mer frequency, TF over GST control). Further, the binding signal is 1.21 fold enrichment (6-mer frequency, TF over GST control) with ETS2; 1.08 fold enrichment (6-mer frequency, TF over GST control) with SPDEF; 1.28 fold enrichment (6-mer frequency, TF over GST control) in the experiment with ETV7; 1.24 fold enrichment (6-mer frequency, TF over GST control) with ELF5; 1.2 fold enrichment (6-mer frequency, TF over GST control) with ETV3; 1.24 fold enrichment (6-mer frequency, TF over GST control) in the experiment with ETV6.
